Source: PubChem (The Scripps Research Institute Molecular Screening Center)
Compounds with a hit are over-represented: about 2.9% of the library has one in this group of screens.
EBNA-1 inh: blocks EBNA-1 binding to DNA; EBNA-1 DNA binding, fluorescence polarization; inhibition, % at 14.8 µM; 0.34% of 300,000 active; AID 1950; in the data active = inhibition above about 28%
PAFAH2 inh: inhibitors of human PAFAH2; recombinant PAFAH2, FP-rhodamine activity probe, fluorescence polarization; inhibition, % at 3.39 µM; Q99487; 0.99% of 340,000 active;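 active = inhibition above the mean over all tested compounds plus 3 SD, cut at about 30% in these data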;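 note: inhibitors block probe labeling of enzyme so polarization drops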
ZTA DNA inh: counter-screen for EBNA-1 inhibitors: inhibitors of Epstein-Barr virus ZTA; P03206; AID 2234; 0.15% of 320,000 active; ZTA-DNA binding, fluorescence polarization; inhibition, % at 11 µM; in the data active = inhibition above about 33%
Target sequence (P03206 whole entry, looked up): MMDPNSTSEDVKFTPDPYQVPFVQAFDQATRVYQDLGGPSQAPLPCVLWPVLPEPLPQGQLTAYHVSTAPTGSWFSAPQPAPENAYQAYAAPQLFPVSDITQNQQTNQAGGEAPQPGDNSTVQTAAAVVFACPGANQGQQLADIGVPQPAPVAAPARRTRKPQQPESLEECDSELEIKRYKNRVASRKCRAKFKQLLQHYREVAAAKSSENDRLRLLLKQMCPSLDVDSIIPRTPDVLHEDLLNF
PAFAH1B3 inh: blocks human PAF acetylhydrolase 1B catalytic subunit 3. Q15102. recombinant PAFAH1B3, FP-rhodamine probe, fluorescence polarization. inhibition, % at 3.39 µM. 0.28% of 340,000 active;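 active = inhibition above the screen-wide average of all tested compounds plus 3 SD, cut at about 25% in these data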
pPAFAH inh: inhibitors of human plasma PAF acetylhydrolase (pPAFAH) | recombinant pPAFAH, FP-rhodamine probe fluorescence polarization | 1.5% of 330,000 active | inhibition, % at 3.39 µM;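 active = inhibition above the mean inhibition across the screen plus 3 SD, cut at about 25% in these data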;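 note: inhibitors block binding of the rhodamine activity-based probe so polarization drops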
Target sequence (Q13093 whole entry, looked up): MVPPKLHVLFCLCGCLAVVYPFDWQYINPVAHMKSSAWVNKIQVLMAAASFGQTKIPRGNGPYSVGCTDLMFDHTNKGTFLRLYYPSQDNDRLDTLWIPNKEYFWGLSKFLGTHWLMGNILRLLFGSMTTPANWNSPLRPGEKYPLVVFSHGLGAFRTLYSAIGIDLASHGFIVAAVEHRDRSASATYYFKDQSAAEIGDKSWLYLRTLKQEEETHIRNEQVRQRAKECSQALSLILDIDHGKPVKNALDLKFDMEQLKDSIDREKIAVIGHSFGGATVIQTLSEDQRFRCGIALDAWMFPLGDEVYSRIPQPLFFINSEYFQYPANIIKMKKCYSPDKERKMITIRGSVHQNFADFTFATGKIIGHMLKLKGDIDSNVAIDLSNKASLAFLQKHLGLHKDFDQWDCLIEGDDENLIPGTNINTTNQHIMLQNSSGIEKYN
PAFAH1B2 inh: blocks human PAF acetylhydrolase 1b catalytic subunit 2 | recombinant PAFAH1B2, FP-rhodamine activity probe, fluorescence polarization | inhibition, % at 3.39 µM | AID 492953 | 1.2% of 340,000 active;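 active = inhibition above the mean of all tested compounds plus 3 SD, cut at about 24% in these data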
PAFAH2 FP conf: PAFAH2 (human) inhibition, confirmed. inhibition, % at 3.39 µM. shares compounds with PAFAH2 inh. 65% of 2,300 active. recombinant PAFAH2, FP-rhodamine activity probe, fluorescence polarization;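 active = mean inhibition over three repeats above a set limit taken from the earlier primary screen, cut at about 30% in these data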;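 note: inhibitor blocks binding of rhodamine activity probe so polarization falls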
Of the large screens only hits and unclear results are named; the others gave an inactive call (follow-up assays come after a bar, where shown).

Cc1ccc(S(=O)(=O)NC(=O)c2ccccc2C)cc1	none
O=C(CCC(=O)Nc1ccccc1)NNS(=O)(=O)c1ccccc1[N+](=O)[O-]	none
CC(NC(=O)COC(=O)C1CC1C)c1ccccc1 (centres undefined)	PAFAH2 inh 33 (no result: EBNA-1 inh, ZTA DNA inh) | PAFAH2 FP conf 30
CC(O)CN1CC(O)=C(c2nc3ccccc3s2)C1=N (centres undefined)	none
CCCNC(=O)COC(=O)/C=C/c1ccco1	PAFAH2 inh 36 | PAFAH2 FP conf inactive
Cc1ccc(N2CCN(C(=O)CNS(=O)(=O)c3ccc(Br)s3)CC2C)cc1 (centres undefined)	PAFAH2 inh 36 | PAFAH2 FP conf inactive
C[C@H](CO)N1C[C@H](C)[C@@H](CN(C)C(=O)Nc2ccccc2)Oc2ccc(NC(=O)Nc3ccccc3)cc2C1=O	none (no result: EBNA-1 inh, ZTA DNA inh)
O=C(NCC(=O)N1CCc2ccccc2C1)c1ccccc1Cl	none (no result: EBNA-1 inh, ZTA DNA inh, pPAFAH inh)
CCC(=O)Nc1c(C#N)c2nc3ccccc3nc2n1-c1ccc(C)cc1	none (no result: EBNA-1 inh, ZTA DNA inh, pPAFAH inh)
CCC(=O)N(C1=C(NC)C(=O)c2ccccc2C1=O)C(C)C	none
CN(CC(=O)Nc1ccccc1C(F)(F)F)C(=O)COc1ncnc2ccccc12	none
CC(=O)c1ccc(NC(=O)COC(=O)/C=C/c2cccs2)cc1	PAFAH2 inh 57 (no result: EBNA-1 inh, ZTA DNA inh) | PAFAH2 FP conf 46
Cn1cnnc1Sc1ccc(C(=O)OCC(=O)Nc2ccccc2)cc1[N+](=O)[O-]	PAFAH2 inh 59.2 | PAFAH2 FP conf 41.0
CCOc1ncccc1C(=O)OCC(=O)Nc1ccc2c(c1)OCO2	PAFAH2 inh 32 | PAFAH2 FP conf 36
O=C1CC/C=C\C[C@@H](CC(=O)N(CCO)Cc2ccccc2)C(=O)N2CCC[C@H]2CO1	none (no result: EBNA-1 inh, ZTA DNA inh)
CCOc1ncccc1C(=O)OCC(=O)c1ccc(Cl)s1	PAFAH2 inh 44 | PAFAH2 FP conf inactive
Oc1c(Br)cc(/C=N/n2c(-c3ccccc3)n[nH]c2=S)cc1Br	none (no result: EBNA-1 inh, ZTA DNA inh, pPAFAH inh)
O=c1oc(-c2cc3ccccc3o2)nc2sc3c(c12)CCCC3	PAFAH2 inh 69 | PAFAH2 FP conf 68
COc1ccc(/C=C/c2nc3ccccc3c(=O)o2)cc1	PAFAH2 inh 62.2 | PAFAH2 FP conf 57.5
COc1cc(C(=O)OCC(=O)N2CCCCC2C)ccc1OCc1c(C)noc1C (centres undefined)	PAFAH2 inh 32 | PAFAH2 FP conf inactive
COCCNC(=S)N1CCN(Cc2ccc3c(c2)OCO3)CC1	none
Cc1cc(C(=O)NN)c(Cl)cc1Cl	none
O=C(COC(=O)CCC(=O)c1cccs1)NCc1cccs1	none
Cc1ccc(C(=O)OCC(=O)NCc2cccs2)cc1S(=O)(=O)N1CCOCC1	PAFAH2 inh 49 | PAFAH2 FP conf 38
Cc1ccccc1C(=O)N/N=C/c1ccc([N+](=O)[O-])s1	none
Cc1cc(=O)n2nc(N3CCCC(C(=O)NCCCN4CC(C)CC(C)C4)C3)sc2n1 (centres undefined)	none
CC(NS(=O)(=O)c1ccc(Cl)c(Cl)c1)C(=O)OCC(=O)Nc1ccc2c(c1)OCO2 (centres undefined)	PAFAH2 inh 31 | PAFAH2 FP conf inactive
C[n+]1c(-c2ccccc2)cc2c(=Cc3ccccc3)c3ccccc3n21	PAFAH2 inh 58.5 (no result: EBNA-1 inh, ZTA DNA inh, pPAFAH inh) | PAFAH2 FP conf inactive
C[C@H](CO)N1C[C@H](C)[C@@H](CN(C)C(=O)NC2CCCCC2)Oc2c(NC(=O)Nc3ccc4c(c3)OCO4)cccc2C1=O	none (no result: EBNA-1 inh, ZTA DNA inh)
Cc1nc(C)c(C(=O)OCC(=O)NCc2ccccc2)s1	PAFAH2 inh 32 (no result: EBNA-1 inh) | PAFAH2 FP conf inactive
Cc1ccccc1NC(=O)COC(=O)c1ccccc1SCC(=O)N1CCCC1	PAFAH2 inh 44 | PAFAH2 FP conf 41
Cn1cnnc1Sc1ccc(C(=O)OCC(=O)Nc2cc(Cl)cc(Cl)c2)cc1[N+](=O)[O-]	none
CSCCC(NS(=O)(=O)c1ccc(Cl)cc1)C(=O)O (centres undefined)	PAFAH2 inh 35.4 | PAFAH2 FP conf inactive
O=C(CO/N=C/c1ccc(OC(F)F)cc1)NC1CCCCC1	none
O=C(COC(=O)/C=C/c1ccco1)NCc1ccc(Cl)cc1	PAFAH2 inh 43 (no result: EBNA-1 inh) | PAFAH2 FP conf 38
C[C@H](NS(=O)(=O)c1ccc(Cl)cc1)C(=O)OCC(=O)NC(=O)Nc1ccc2c(c1)OCCO2	none
O=C(COC(=O)/C=C/c1ccc(Cl)cc1)NC(=O)NCc1ccccc1	none (no result: EBNA-1 inh)
Cc1ccc(/C=C/C(=O)OCC(=O)NC(C)C)o1	PAFAH2 inh 34.8 | PAFAH2 FP conf inactive
CCn1c(C)cc(/C=C2/SC(=S)NC2=O)c1C	none
O=C(COC(=O)c1ccccc1SCC(=O)N1CCCC1)NC1CCCCC1	PAFAH2 inh 83 | PAFAH2 FP conf 73
Cc1cc(=O)oc2c1ccc1oc(/C(=N/O)c3ccccc3)c(C)c12	PAFAH2 inh 37 | PAFAH2 FP conf inactive
O=C(COC(=O)CCCN1C(=O)c2cccc3cccc(c23)C1=O)Nc1cccc(Br)c1	PAFAH2 inh 56 | PAFAH2 FP conf inactive
CN(CC(=O)Nc1ccc(Cl)c(Cl)c1)C1CCCCC1	none (no result: EBNA-1 inh, ZTA DNA inh, pPAFAH inh)
O=C(NCc1cc([N+](=O)[O-])ccc1O)c1cccnc1Sc1ccccc1Cl	PAFAH2 inh 39.1 | PAFAH2 FP conf 32.0
O=C(COC(=O)c1ccc2c(c1[N+](=O)[O-])C(=O)c1ccccc1C2=O)NC1CC1	PAFAH2 inh 35.8 | PAFAH2 FP conf inactive
COc1ccc(C2=CC3=C(Br)C(=O)C(C)(OC(=O)c4ccco4)C(=O)C3=CO2)cc1 (centres undefined)	none
CCCn1c(SCC(=O)Nc2cc(C(=O)O)ccc2C)nc2sc3c(c2c1=O)CCC3	none (no result: EBNA-1 inh)
CC1=NOC(=O)/C1=C\c1ccc(-c2cccc(Cl)c2)o1	PAFAH2 inh 31.3 | PAFAH2 FP conf inactive
CCOc1ccc(/C=N/NC(=O)c2cc(-c3ccco3)nc3ccccc23)cc1	none
COC(=O)c1cc(NS(=O)(=O)c2cccs2)cc(NS(=O)(=O)c2cccs2)c1	PAFAH2 inh 32 (no result: EBNA-1 inh, ZTA DNA inh, pPAFAH inh) | PAFAH2 FP conf inactive
Cc1cc(C(=O)O)ccc1-c1ccc(/C=C2\NC(=O)N(Cc3ccccc3Cl)C2=O)o1	PAFAH2 inh 33.2 | PAFAH2 FP conf inactive
Cc1c(NC(=O)COC(=O)Cc2ccc(F)cc2)c(=O)n(-c2ccccc2)n1C	none
CCN(CC)S(=O)(=O)c1cc(NC(=O)Cc2ccc(S(=O)(=O)N3CCOCC3)s2)ccc1Cl	none (no result: EBNA-1 inh, ZTA DNA inh, pPAFAH inh)
COc1ccc(C(=O)OCC(=O)NC2CC2)cc1S(=O)(=O)N(C)Cc1ccccc1	PAFAH2 inh 53.8 | PAFAH2 FP conf 49.5
O=C(Cc1nnc(NC(=O)c2ccccc2)s1)N/N=C/c1ccc(O)cc1	none
Cc1cc(C(=O)OCC(=O)NCc2ccc(Cl)cc2Cl)c(C)o1	PAFAH2 inh 37 (no result: EBNA-1 inh) | PAFAH2 FP conf inactive
